Measurements reported in PubChem BioAssay.
Inconclusive results are not listed. Active and inactive are the calls of the source.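 Rule for the calls, unless noted: active = viability at or below 30% in both replicate assays; inconclusive = viability at or below 30% in just one of the two assays; inactive = the rest.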

Tests used:
[1] = Her2 expression decrease, cell viability multiplex – SKBR3 breast tumor cells, AlphaScreen, ATP viability, primary screen (AID 461;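 active = Her2 level under about 52% in both replicate screens, with viability over 70% of control, limit read from the data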;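 for Her2 level: lower value means less Her2 protein in the cells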;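 for viability: percent of carrier control wells set as 100% viability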); conditions: SKBR3 Her2 protein level, 18-24 h, measured here: SKBR3 viability, ATP luminescence, at 10 µM
[2] = biological target: Receptor tyrosine-protein kinase erbB-2 (Homo sapiens) (UniProt P04626); experiment: as above; conditions: 18-24 h, at 10 µM, stronger effect = lower value
[3] = reduced viability of SK-BR-3 breast cancer cells – cell-based, 24 h, human, pilot screen (AID 572;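 active = viability at or below 10% of carrier control in both of two separate runs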;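 note: compound exposure lasted between 18 and 24 h rather than exactly 24 h; 100% = carrier-treated control wells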); conditions: SK-BR-3 viability, CellTiter-Glo luminescence, at 10 µM, stronger effect = lower value
[4] = HUVEC growth inhibition – cell-based, human, primary screen (AID 575); conditions: HUVEC proliferation, CellTiter-Glo luminescence, 72 h; at 10 µM; stronger effect = lower value;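 note: 100% = median of untreated cell wells with 0.1% DMSO on each plate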
[5] = H69AR cell proliferation blockers – human, duplicate replicates, primary screen (AID 580;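 active = viability at or under a set limit in both replicates, limit being median viability minus 3 SD, cut at about 48% in these data, passing the limit was not always enough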;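 note: 100% = mean luminescence of untreated wells and 0% = no signal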); conditions: H69AR lung tumor cells viability, ATP luminescence, 72 h; at 10 µM; stronger effect = lower value
[6] = MRP1 drug-resistance reversers in H69AR cells – cell-based, doxorubicin co-treatment, pilot screen (AID 601;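 active = viability loss from added drug above about 55%, and viability with drug at most 40%, in both replicates, limit read from the data, passing the limit was not always enough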); conditions: CellTiter-Glo, 72 h, at 10 µM; for differential viability (reversal): stronger effect = higher value
[7] = S. cerevisiae growth inhibition in restrictive medium, OD615, pilot screen, restrictive growth control, yeast lifespan reduction project (AID 706;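 active = growth inhibition above a set limit, 3 SD over mean compound inhibition, in both replicates, cut at about 43% in these data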;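 note: modified DeaD lifespan yeast strain shifted to restrictive glucose medium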); conditions: OD615, 48 h, at 10 µM, stronger effect = higher value
[8] = doxorubicin toxicity protection in MRP-1 cells – H69AR cells, CellTiter-Glo, duplicate, MRP-1 activator project, pilot screen (AID 807;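 active = viability increase at or above a cutoff of the median across tested compounds plus 3 SD, cut at about 8.5% in these data, passing the limit was not always enough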;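 note: compound pretreatment 18-22 h then 72 h combined with doxorubicin; 0% = doxorubicin alone and 100% = vehicle without doxorubicin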); conditions: H69AR viability with doxorubicin, CellTiter-Glo luminescence; at 10 µM; stronger effect = higher value
[9] = viability of HCT116 without oncogenic beta-catenin – human colon tumor cells, pilot screen (AID 823;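 active = cell viability at or below a set limit in both duplicate runs, the limit being the all-compound median minus 4 SD, cut at about 23% in these data, passing the limit was not always enough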;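 note: 0% = wells killed by 20 µM Hyamine and 100% = untreated DMSO cell wells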); conditions: HCT116 beta-catenin knockout viability, CellTiter-Glo, 60 h; at 10 µM; stronger effect = lower value
[10] = RAM pathway blockade in budding yeast – dse1pr::URA3 reporter, 5-FOA selection, pilot screen (AID 869;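 active = inhibition over a set limit, the all-compound mean plus 3 SD, in both replicate runs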;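 note: 0% = DMSO wells with no growth and 100% = 10 µM 1-NA-PP1 with full growth; RAM network block rescues cells from 5-FOA so hits raise OD615 growth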); conditions: S. cerevisiae dse1pr::URA3 5-FOA growth, OD615, 2 d; at 10 µM; stronger effect = higher value; strain carries analog-sensitive mutant Cbk1 kinase
[11] = RAM signaling pathway blockade in yeast – S. cerevisiae, Pdr1DBD-CYC8 efflux-inhibited sensitized strain, primary screen (AID 1298;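 active = RAM network inhibition above 8.4% in each of two replicates, 3 SD over the compound average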;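 note: 0% = DMSO untreated cells without growth and 100% = 10 µM 1-NA-PP1 full growth; higher means more yeast growth rescued from 5-FOA killing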); conditions: S. cerevisiae cbk1-as DSE1-URA3 strain, 5-FOA growth OD615, 2 d; at 50 µM; stronger effect = higher value
[12] = viability of PTEN-null HCT116 cells – cell-based, HCT116 clonal line, CellTiter-Glo, pilot screen (AID 824;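 active = viability at or below 27.92% in each of two runs, the all-compound median minus 4 SD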;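 note: 0% = 20 µM Hyamine control and 100% = vehicle cell control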); conditions: HCT116 PTEN-deleted viability, 60 h, at 10 µM, stronger effect = lower value
[13] = H69AR cells + 2 uM doxorubicin, measured here: viability with 2 uM doxorubicin, stronger effect = lower value
[14] = H69AR cells, compound alone cytotoxicity

Sequence of Receptor tyrosine-protein kinase erbB-2 (Homo sapiens) (P04626 whole entry, looked up): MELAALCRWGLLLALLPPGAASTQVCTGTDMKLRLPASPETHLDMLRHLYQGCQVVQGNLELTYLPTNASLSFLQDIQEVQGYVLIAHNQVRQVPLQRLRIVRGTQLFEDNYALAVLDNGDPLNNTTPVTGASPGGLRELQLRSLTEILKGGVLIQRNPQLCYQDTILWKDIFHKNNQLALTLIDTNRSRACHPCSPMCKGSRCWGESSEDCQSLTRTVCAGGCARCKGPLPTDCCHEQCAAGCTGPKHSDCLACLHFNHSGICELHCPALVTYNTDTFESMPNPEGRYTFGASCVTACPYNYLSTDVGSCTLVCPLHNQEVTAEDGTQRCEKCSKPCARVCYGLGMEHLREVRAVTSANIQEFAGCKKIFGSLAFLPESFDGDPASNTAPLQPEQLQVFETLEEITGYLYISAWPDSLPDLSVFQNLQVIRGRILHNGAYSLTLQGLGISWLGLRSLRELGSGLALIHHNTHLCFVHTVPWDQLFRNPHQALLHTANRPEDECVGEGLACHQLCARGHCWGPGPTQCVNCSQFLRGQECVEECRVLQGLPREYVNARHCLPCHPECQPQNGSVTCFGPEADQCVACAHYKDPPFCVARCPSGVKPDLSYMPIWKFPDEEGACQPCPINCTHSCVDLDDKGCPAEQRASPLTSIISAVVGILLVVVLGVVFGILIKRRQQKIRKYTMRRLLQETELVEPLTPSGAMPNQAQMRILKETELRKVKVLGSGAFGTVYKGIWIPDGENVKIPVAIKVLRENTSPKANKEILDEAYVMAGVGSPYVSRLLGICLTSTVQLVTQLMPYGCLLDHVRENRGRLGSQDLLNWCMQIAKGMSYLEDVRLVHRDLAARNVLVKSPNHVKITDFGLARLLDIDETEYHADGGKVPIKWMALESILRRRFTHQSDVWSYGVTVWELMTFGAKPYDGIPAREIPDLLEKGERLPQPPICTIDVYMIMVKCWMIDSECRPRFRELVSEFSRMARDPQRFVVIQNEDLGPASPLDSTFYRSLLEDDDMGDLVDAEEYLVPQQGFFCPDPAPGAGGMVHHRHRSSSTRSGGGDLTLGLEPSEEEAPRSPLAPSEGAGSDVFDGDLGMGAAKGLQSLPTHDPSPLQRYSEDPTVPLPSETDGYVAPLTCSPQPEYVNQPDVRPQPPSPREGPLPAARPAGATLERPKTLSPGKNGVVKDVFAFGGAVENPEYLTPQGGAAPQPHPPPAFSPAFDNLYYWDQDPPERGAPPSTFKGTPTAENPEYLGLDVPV

Compound	viability [1]	Her2 level [2]	viability [3]	viability [4]	viability [5]	differential viability (reversal) ([6]; H69AR cells + 2 uM doxorubicin)	viability [6, 13]	viability [6, 14]	growth inhibition [7]	viability increase [8]	viability [9]	inhibition [10]	RAM network inhibition [11]	viability [12]
c1ccc2[nH]c(-c3cscn3)nc2c1	106%	104% (inactive)	106% (inactive)	91.1% (inactive)	97.9% (inactive)	-4.19% (inactive)	102%	97.9%						
CC(Sc1nc2ccccc2s1)C(=O)N1CCOCC1 (stereo not drawn)									2.68% (inactive)	-3.03% (inactive)	95.9% (inactive)	1.84% (inactive)	6.03% (inactive)	
C[C@]12CC[C@@H]3c4ccc(OS(=O)(=O)O)cc4CC[C@H]3[C@@H]1CCC2=O	87%	108% (inactive)	87% (inactive)	99.6% (inactive)										
CC1(C)O[C@@H]2C[C@H]3[C@@H]4C[C@H](F)C5=CC(=O)C=C[C@]5(C)[C@@]4(F)[C@@H](O)C[C@]3(C)[C@]2(C(=O)CO)O1	94%	110% (inactive)	94% (inactive)	90.5% (inactive)	94.1% (inactive)	1.96% (inactive)	92.2%	94.1%						
CC(=O)[C@@]1(O)CC[C@H]2[C@@H]3CCC4=CC(=O)CC[C@]4(C)[C@H]3[C@@H](O)C[C@@]21C	97%	104% (inactive)	97% (inactive)	94.8% (inactive)	99.5% (inactive)	0.36% (inactive)	99.2%	99.5%						
CCOc1ccc2nc(S(N)(=O)=O)sc2c1	127%	92% (inactive)	127% (inactive)	59% (inactive)	67.6% (inactive)	7.23% (inactive)	60.4%	67.6%						
COc1ccc2cc(C(=O)Nc3c(C)n(C)n(-c4ccccc4)c3=O)sc(=O)c2c1OC										-1.5% (inactive)	97.7% (inactive)	2.33% (inactive)	0.16% (inactive)	92.6% (inactive)
CCN(CC)CCNC(=O)c1cc(S(C)(=O)=O)ccc1OC	114%	95% (inactive)	114% (inactive)	102% (inactive)	111% (inactive)	14.5% (inactive)	96.1%	111%						
CC(C[N+](C)(C)C)OC(N)=O (stereo not drawn)	101%	114% (inactive)	101% (inactive)	97.5% (inactive)	99.4% (inactive)	1.13% (inactive)	98.3%	99.4%						
C[C@H]1C[C@H]2[C@@H]3CCC4=CC(=O)C=C[C@]4(C)[C@@]3(Cl)[C@@H](O)C[C@]2(C)[C@@]1(O)C(=O)CO	110%	112% (inactive)	110% (inactive)	91.4% (inactive)	97.5% (inactive)	-5.3% (inactive)	103%	97.5%						
O=C1C(=C2CCCCC2)SC(=S)N1Cc1ccco1										-4.02% (inactive)	80.2% (inactive)	0.825% (inactive)	2.66% (inactive)	84.4% (inactive)
Cc1nnc(SCC2=C(C(=O)O)N3C(=O)[C@@H](NC(=O)Cn4cnnn4)[C@H]3SC2)s1	88.5%	99.5% (inactive)	88.5% (inactive)	105% (inactive)	101% (inactive)	1.93% (inactive)	98.7%	101%						
CCOC(=O)CCC(=O)O[C@H]1[C@H](O[C@@H]2[C@@H](C)[C@H](O[C@H]3C[C@@](C)(OC)[C@@H](O)[C@H](C)O3)[C@@H](C)C(=O)O[C@H](CC)[C@@](C)(O)[C@H](O)[C@@H](C)C(=O)[C@H](C)C[C@@]2(C)O)O[C@H](C)C[C@@H]1N(C)C	97%	98% (inactive)	97% (inactive)	79.6% (inactive)	89.8% (inactive)	-0.63% (inactive)	90.4%	89.8%						
Cc1cccc(Nc2ccccc2C(=O)O)c1C	85%	105% (inactive)	85% (inactive)	65.7% (inactive)	99.4% (inactive)	-3.9% (inactive)	103%	99.4%						
Nc1ccc2cn[nH]c2c1	100%	128% (inactive)	100% (inactive)	82.2% (inactive)	93.1% (inactive)	-18.1% (inactive)	111%	93.1%						
O=C(c1cc(-c2ccccc2O)on1)N1CCc2ccccc2C1										-0.83% (inactive)	97.9% (inactive)	0.485% (inactive)	7.78% (inactive)	90.5% (inactive)
CCCOc1ccc(C(=O)Nc2cc(-c3nn4c(C)nnc4s3)ccc2C)cc1										-3.69% (inactive)	101% (inactive)	1.7% (inactive)	3.75% (inactive)	92.9% (inactive)
C[C@]12CCC(=O)C=C1CC[C@@H]1[C@@H]2CC[C@@]2(C)[C@H]1CC[C@]2(O)C(=O)CO	99%	142% (inactive)	99% (inactive)	97.7% (inactive)	92.8% (inactive)	-6.52% (inactive)	99.4%	92.8%						
CCC1(c2ccccc2)C(=O)NCNC1=O	96.5%	102% (inactive)	96.5% (inactive)	116% (inactive)	102% (inactive)	16.5% (inactive)	85.7%	102%						
